{"source": "PubChem BioAssay", "note": "Values without a mark were called inactive.", "data": [{"target": "Luciferin 4-monooxygenase (Photinus pyralis) (UniProt P08659)", "sequence (P08659 whole entry, looked up)": "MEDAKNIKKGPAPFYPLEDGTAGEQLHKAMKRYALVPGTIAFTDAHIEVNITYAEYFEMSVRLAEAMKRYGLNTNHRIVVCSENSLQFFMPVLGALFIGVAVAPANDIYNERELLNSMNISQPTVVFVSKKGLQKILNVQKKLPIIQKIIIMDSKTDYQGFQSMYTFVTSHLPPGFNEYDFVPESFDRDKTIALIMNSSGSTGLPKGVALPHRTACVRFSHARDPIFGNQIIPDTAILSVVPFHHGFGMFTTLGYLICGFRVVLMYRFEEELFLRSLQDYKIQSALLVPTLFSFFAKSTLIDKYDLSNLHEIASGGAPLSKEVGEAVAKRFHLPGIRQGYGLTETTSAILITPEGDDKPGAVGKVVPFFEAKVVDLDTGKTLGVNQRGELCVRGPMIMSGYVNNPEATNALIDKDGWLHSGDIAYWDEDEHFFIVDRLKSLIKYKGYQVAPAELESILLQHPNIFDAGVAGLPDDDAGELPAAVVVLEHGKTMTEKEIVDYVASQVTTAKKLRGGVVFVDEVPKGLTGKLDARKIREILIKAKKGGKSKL", "assay": "inhibition of purified Photinus pyralis luciferase – biochemical, luminescence, purified enzyme, 2006 set, primary screen (AID 1141);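 note: cell-free assay with purified firefly luciferase at 100 ng per well in PBS; test concentration not given here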", "details": "purified firefly luciferase, SteadyGlo luminescence, 30 min; higher = more signal, called active from +8 up or from −8 down", "values": [{"smiles": "CC(C)=CCN[C@H](CO)c1ccccc1", "z-score": 0.765}, {"smiles": "CCCC#C[Si](O[C@H](CC)c1cn(Cc2cccc(Cl)c2)nn1)(C(C)C)C(C)C", "z-score": -0.786}, {"smiles": "C=CCOC(=O)[C@H]1[C@@H]2C(=O)O[C@@H](c3ccccc3)[C@@H](c3ccccc3)N2[C@@H](c2ccc(OCCOC(=O)[C@H]3C[C@H]4C(=O)N[C@@H](CCCCNC(C)=O)C(=O)N4[C@H]3c3cccc(OCCO)c3)cc2)[C@]12C(=O)Nc1ccccc12", "z-score": -0.487}, {"smiles": "C=C(COC)/C(=C/C[C@@H](OC(=O)c1ccncc1)c1ccc(CO)o1)c1cc(C(=O)OC)ccc1OC", "z-score": -1.83}, {"smiles": "CC(C)C(=C=CC[C@@H](O)c1ccc(OCCO)cc1)C[C@@H](O)COCc1ccccc1", "z-score": -1.3}, {"smiles": "CCCCCCc1nc(-c2cc(C)c(OC)c(C)c2)cc2c1[Si](C(C)C)(C(C)C)OC2", "z-score": 1}, {"smiles": "COc1cc2c(cc1O)C(C1CC1)N(Cc1sc3ccccc3c1Cl)CC2", "note": "(stereo unspecified)", "z-score": -0.593}, {"smiles": "COCCOC(=O)N1C(=O)[C@@]2(c3cc(C#CCC(C(=O)OC)C(=O)OC)ccc31)[C@H](C(=O)N1CCN(c3ncccn3)CC1)[C@H]1C(=O)O[C@H](c3ccccc3)[C@H](c3ccccc3)N1[C@@H]2c1ccccc1OCCO", "z-score": -0.291}, {"smiles": "C[C@H]1NC(=O)[C@@]23C(=O)N[C@@H](Cc4ccccc4)C2[C@H](C)[C@@]2(C)O[C@H]2C3/C=C/C/C=C\\CNC(=O)[C@@H]2CCCN2C1=O", "note": "(stereo partly specified)", "z-score": 0.193}, {"smiles": "CCOC(=O)C[C@H]1[C@H](OC(=O)c2ccc(C(=O)c3ccccc3)cc2)[C@@H](NC(=O)c2ccc3ccccc3n2)c2cc(OCCCO)ccc2N1C(=O)c1ccccc1", "z-score": 0.393}, {"smiles": "CCCC[C@@H]1C[C@H]1[C@@H](NC(=O)c1cccs1)c1ccc(-c2ccccc2)cc1", "z-score": 1.65}, {"smiles": "COC(=O)[C@@]1(Cc2ccc(OC)cc2)[C@H]2c3cc(C(=O)N4CCCC4)n(Cc4ccc(O)c(OC)c4)c3C[C@H]2CN1C(=O)c1ccccc1", "z-score": 1.62}, {"smiles": "[N-]=[N+]=NCc1ccccc1C[C@]1(C(N)=O)COC(c2ccc(OCCCO)cc2)=N1", "z-score": -2.06}, {"smiles": "C=C(COC)C(=O)CC[C@@H](OC(C)=O)c1ccc(CO)o1", "z-score": -1.15}, {"smiles": "O=C1c2ccccc2[C@](Cc2ccccc2I)(C(=O)NCCN2CCOCC2)[C@H](c2ccc(CO)cc2)N1Cc1ccccc1Cl", "z-score": -0.593}, {"smiles": "COCCCNC(=O)[C@]1(CCC(=O)OC(C)(C)C)N=C(c2ccc(OCCCO)cc2)O[C@@H]1c1ccccc1CN=[N+]=[N-]", "z-score": -1.11}, {"smiles": "C=CCNC(=O)[C@@H]1[C@H]2C(=O)O[C@H](c3ccccc3)[C@H](c3ccccc3)N2[C@H](c2ccc(OCCO)cc2)[C@@]12C(=O)Nc1ccc(C#CCC(C(=O)OC)C(=O)OC)cc12", "z-score": -1.08}, {"smiles": "COc1cc2c(cc1OC)CN(C(=O)[C@@H]1[C@H]3C(=O)O[C@H](c4ccccc4)[C@H](c4ccccc4)N3[C@H](c3ccccc3OCCO)[C@@]13C(=O)Nc1ccc(C#CCCO)cc13)CC2", "z-score": -0.785}, {"smiles": "C=CCC(OC(C)=O)[C@@H]1[C@@H](N(Cc2cc3ccccc3o2)C(=O)c2cccc3ccccc23)c2cc(OCCCO)ccc2N1C(=O)c1ccc(-c2ccccc2)cc1", "note": "(stereo partly specified)", "z-score": -0.219}, {"smiles": "COC(=O)[C@@]1(Cc2ccc(F)cc2)[C@H]2c3cc(C(=O)N4CCCC4)n(CCCNc4ncc(C(F)(F)F)cc4Cl)c3C[C@H]2CN1C(=O)c1ccccc1", "z-score": 1.37}, {"smiles": "CC(C)N1C(=O)c2ccccc2[C@](C)(C(=O)NCCN2CCOCC2)[C@@H]1c1ccc(CO)cc1", "z-score": -0.265}, {"smiles": "CC(C)C(=C=CC[C@@H](O)c1ccc(OCCO)cc1)C[C@@H](O)c1ccccn1", "z-score": -0.069}, {"smiles": "CO[C@H]1O[C@H](CO)[C@@H](OC(=O)Nc2ccc(Oc3ccccc3)cc2)[C@H](OC(=O)Nc2ccc3c(c2)OCO3)[C@H]1OC(=O)Nc1ccc2c(c1)OCO2", "z-score": -6.84}, {"smiles": "C=CCOC(=O)[C@H]1[C@@H]2C(=O)O[C@@H](c3ccccc3)[C@@H](c3ccccc3)N2[C@@H](c2ccc(OCCOC(=O)[C@@H]3C[C@@H]4C(=O)N[C@@H](CC(C)C)C(=O)N4[C@@H]3c3ccc(O)cc3)cc2)[C@]12C(=O)Nc1ccccc12", "z-score": -0.0838}, {"smiles": "O=C(c1ccccc1)N1C(=O)[C@]2(COC(c3ccc(OCCCO)cc3)=N2)Cc2ccccc21", "z-score": -1.19}, {"smiles": "CCCc1cc2c(n1Cc1cc(F)cc(F)c1)C(C)C1CN(C(=O)c3ccccc3)C(C)(C(=O)OC)C21", "note": "(stereo unspecified)", "z-score": -1.15}, {"smiles": "O=C(c1ccccc1)N1C(=O)[C@@]2(Cc3ccccc31)N=C(c1ccc(OCCCO)cc1)O[C@H]2c1ccccc1", "z-score": -1.14}, {"smiles": "CO[C@H]1O[C@H](CO)[C@@H](OC(=O)Nc2ccccc2)[C@H](OC(=O)Nc2ccccc2)[C@@H]1OC(=O)Nc1ccccc1", "z-score": 0.713}, {"smiles": "COc1ccc(CCNC(=O)[C@@]2(Sc3ccc(C)cc3)CC(=O)N(C3Cc4ccccc4C3)[C@@H]2c2ccc(CO)cc2I)cc1", "z-score": -0.704}, {"smiles": "CCCCCN1CC=CC23O[C@@H]4C=CCCOC(=O)C4[C@H]2C(=O)N(CCCCCO)[C@@H]3C1=O", "note": "(stereo partly specified)", "z-score": 0.0192}, {"smiles": "COc1cc2c(cc1OC)CN(C(=O)[C@H]1[C@@H]3C(=O)O[C@@H](c4ccccc4)[C@@H](c4ccccc4)N3[C@@H](c3ccc(O)cc3)[C@]13C(=O)Nc1ccc(C#CCCO)cc13)CC2", "z-score": 1.1}, {"smiles": "CN1C=C(C(=O)OCCS(C)(=O)=O)C(C(=O)OCCS(C)(=O)=O)=CC(c2ccc(CO)cc2)=CC1C1CC1", "note": "(stereo unspecified)", "z-score": -1.5}, {"smiles": "C=C[C@H](CO[Si](CC)(CC)CC)N(Cc1ccc(OC(C)=O)c(OC)c1)S(=O)(=O)c1ccc(Br)cc1", "z-score": 0.0578}, {"smiles": "C[N+](C)(C)CCCCCCNC(=O)[C@@H]1C[C@@H]2C(=O)N[C@@H](Cc3ccccc3)C(=O)N2[C@@H]1c1cccc(OCCO)c1", "z-score": -0.205}, {"smiles": "NC(=O)[C@@H]1[C@H]2C(=O)O[C@H](c3ccccc3)[C@H](c3ccccc3)N2[C@H](c2ccc(O)cc2)[C@@]12C(=O)Nc1ccccc12", "z-score": -0.366}, {"smiles": "C=C(CCCC)/C(=C/C[C@@H](OC(C)=O)c1ccc(OCCO)cc1)c1cnc2ccccc2c1", "z-score": -1.81}]}]}
